Data: the supplement of paper PMC11001985

The targets below were run with C#CCNC(=O)CCSSCCC(=O)NCCc1ccc(C=O)c(C=O)c1 (assay: lysine labeling ratio R10:1 (500 µM / 50 µM probe), SILAC-ABPP in living cells; higher = lower intrinsic lysine reactivity toward the probe, active = 2 or less). Conditions: HeLa; probe concentrations 500 vs 50 µM.
Procedure, shortened: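 In PBS at room temperature, living HeLa cells grown with SILAC light or heavy labels were treated with 50 µM or 500 µM of an alkyne-tagged, disulfide-linked lysine probe, with label swaps in both directions. Analysis was by LC-MS/MS on a TIMS-TOF Pro after click to biotin-azide, neutravidin capture and DTT release. For each lysine, R is the median across forward and reverse replicates of the filtered median high-probe/low-probe MS1 peptide ratio, capped at 20.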

Chain of UniProt P26038 (P26038 whole entry): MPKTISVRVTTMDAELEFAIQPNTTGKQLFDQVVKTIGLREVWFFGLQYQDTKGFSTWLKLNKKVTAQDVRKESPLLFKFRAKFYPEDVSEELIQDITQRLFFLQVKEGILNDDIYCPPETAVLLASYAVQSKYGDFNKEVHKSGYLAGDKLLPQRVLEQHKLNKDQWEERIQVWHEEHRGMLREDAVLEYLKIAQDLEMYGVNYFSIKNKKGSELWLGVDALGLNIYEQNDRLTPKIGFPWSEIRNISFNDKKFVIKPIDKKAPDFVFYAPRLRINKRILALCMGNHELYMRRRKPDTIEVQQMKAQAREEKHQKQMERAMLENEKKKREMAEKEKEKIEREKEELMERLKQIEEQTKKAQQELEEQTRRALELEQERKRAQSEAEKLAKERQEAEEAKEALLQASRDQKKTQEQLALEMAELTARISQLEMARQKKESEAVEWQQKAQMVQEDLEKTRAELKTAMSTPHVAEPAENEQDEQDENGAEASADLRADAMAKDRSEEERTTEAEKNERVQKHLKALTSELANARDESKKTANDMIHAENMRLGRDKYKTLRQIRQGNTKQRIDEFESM
Chain of UniProt Q14126 (Q14126 whole entry): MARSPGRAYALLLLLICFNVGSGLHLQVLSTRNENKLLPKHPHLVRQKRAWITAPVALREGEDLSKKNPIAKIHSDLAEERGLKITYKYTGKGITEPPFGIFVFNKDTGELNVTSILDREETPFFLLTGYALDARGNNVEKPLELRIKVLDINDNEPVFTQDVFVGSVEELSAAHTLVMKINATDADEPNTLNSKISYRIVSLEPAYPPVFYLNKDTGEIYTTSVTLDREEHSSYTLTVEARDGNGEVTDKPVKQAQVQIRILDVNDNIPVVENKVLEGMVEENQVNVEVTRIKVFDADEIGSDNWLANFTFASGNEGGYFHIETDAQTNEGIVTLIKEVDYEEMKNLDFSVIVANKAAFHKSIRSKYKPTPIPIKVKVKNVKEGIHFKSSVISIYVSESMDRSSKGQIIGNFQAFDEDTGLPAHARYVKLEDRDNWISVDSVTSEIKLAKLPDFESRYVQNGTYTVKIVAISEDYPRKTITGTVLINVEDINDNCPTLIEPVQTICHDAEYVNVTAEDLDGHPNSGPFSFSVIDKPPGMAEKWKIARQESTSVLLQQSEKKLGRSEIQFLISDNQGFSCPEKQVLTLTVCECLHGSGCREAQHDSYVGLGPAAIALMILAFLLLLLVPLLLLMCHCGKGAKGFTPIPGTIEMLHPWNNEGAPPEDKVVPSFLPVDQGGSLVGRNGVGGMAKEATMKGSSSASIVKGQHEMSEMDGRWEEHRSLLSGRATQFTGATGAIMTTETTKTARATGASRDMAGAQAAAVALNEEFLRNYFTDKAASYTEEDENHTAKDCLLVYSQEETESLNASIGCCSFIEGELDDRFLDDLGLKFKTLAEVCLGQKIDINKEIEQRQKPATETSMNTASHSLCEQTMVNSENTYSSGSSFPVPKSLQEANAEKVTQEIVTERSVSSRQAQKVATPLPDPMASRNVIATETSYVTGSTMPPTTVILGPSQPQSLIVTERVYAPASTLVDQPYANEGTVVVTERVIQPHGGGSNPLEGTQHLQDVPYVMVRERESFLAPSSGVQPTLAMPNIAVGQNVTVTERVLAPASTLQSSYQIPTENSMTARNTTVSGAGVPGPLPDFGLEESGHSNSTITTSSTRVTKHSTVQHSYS
Chain of UniProt P50990 (P50990 whole entry): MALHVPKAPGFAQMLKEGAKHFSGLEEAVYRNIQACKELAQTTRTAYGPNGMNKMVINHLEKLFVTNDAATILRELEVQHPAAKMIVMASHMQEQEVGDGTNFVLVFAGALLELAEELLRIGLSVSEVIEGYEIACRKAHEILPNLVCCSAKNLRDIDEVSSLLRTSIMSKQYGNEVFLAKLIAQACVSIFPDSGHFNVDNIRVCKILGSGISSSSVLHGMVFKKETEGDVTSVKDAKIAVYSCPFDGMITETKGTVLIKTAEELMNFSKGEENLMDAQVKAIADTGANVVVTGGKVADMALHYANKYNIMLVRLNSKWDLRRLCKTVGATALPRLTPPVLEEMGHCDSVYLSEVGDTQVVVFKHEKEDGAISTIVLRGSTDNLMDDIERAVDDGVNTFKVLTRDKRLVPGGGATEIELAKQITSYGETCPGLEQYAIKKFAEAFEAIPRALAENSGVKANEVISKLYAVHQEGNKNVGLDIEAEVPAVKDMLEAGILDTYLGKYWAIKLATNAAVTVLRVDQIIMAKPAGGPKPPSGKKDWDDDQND
Chain of UniProt P41221 (P41221 whole entry): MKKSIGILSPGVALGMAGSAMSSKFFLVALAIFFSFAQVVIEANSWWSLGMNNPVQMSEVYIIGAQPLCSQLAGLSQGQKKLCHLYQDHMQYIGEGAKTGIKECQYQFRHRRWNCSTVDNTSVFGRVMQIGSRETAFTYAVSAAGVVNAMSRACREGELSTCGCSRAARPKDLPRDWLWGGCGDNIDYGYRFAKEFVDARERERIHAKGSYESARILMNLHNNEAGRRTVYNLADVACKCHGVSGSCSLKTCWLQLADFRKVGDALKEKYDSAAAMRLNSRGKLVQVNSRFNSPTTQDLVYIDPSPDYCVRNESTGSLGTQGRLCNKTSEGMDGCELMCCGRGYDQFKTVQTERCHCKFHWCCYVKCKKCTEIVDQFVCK
Chain of UniProt O43865 (O43865 whole entry): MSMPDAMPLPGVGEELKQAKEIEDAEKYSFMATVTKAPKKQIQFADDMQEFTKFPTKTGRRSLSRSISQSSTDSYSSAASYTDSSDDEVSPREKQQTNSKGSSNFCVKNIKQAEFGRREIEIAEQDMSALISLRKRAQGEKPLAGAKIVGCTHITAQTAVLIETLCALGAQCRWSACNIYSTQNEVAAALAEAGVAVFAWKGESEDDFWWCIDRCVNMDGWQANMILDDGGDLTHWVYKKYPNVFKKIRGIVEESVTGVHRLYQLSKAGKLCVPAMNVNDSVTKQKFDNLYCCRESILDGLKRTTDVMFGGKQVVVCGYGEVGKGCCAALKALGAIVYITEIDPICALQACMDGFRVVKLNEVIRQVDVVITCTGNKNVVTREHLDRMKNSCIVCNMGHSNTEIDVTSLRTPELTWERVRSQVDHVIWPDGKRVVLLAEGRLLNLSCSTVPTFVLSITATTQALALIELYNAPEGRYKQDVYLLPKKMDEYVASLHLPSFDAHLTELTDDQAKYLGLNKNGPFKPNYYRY
Chain of UniProt P36941 (P36941 whole entry): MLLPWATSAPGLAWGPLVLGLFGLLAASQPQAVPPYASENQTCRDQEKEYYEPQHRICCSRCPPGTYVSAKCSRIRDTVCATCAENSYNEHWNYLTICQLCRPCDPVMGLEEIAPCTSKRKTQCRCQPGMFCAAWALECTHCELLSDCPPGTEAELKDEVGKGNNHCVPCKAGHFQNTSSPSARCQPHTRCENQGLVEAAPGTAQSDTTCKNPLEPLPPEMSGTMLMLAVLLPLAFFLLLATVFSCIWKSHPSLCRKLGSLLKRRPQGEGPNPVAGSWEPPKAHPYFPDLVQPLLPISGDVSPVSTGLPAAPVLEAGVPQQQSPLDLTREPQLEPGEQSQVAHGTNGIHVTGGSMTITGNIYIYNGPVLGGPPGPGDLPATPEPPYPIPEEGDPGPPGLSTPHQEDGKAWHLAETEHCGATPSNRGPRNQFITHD
Chain of UniProt P43007 (P43007 whole entry): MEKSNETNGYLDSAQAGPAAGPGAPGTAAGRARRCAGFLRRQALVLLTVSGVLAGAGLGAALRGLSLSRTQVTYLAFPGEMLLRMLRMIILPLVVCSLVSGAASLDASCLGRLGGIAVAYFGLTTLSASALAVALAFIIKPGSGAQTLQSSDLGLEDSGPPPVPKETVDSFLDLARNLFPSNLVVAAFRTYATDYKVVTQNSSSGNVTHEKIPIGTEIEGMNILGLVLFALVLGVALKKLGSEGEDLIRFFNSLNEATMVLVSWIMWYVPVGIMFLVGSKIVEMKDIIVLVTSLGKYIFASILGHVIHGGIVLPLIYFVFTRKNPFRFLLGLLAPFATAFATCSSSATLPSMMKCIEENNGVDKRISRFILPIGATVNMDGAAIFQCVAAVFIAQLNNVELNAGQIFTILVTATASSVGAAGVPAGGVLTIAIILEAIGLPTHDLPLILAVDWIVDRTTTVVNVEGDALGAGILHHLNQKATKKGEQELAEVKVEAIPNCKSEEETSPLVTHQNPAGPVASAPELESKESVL
Chain of UniProt Q14974 (Q14974 whole entry): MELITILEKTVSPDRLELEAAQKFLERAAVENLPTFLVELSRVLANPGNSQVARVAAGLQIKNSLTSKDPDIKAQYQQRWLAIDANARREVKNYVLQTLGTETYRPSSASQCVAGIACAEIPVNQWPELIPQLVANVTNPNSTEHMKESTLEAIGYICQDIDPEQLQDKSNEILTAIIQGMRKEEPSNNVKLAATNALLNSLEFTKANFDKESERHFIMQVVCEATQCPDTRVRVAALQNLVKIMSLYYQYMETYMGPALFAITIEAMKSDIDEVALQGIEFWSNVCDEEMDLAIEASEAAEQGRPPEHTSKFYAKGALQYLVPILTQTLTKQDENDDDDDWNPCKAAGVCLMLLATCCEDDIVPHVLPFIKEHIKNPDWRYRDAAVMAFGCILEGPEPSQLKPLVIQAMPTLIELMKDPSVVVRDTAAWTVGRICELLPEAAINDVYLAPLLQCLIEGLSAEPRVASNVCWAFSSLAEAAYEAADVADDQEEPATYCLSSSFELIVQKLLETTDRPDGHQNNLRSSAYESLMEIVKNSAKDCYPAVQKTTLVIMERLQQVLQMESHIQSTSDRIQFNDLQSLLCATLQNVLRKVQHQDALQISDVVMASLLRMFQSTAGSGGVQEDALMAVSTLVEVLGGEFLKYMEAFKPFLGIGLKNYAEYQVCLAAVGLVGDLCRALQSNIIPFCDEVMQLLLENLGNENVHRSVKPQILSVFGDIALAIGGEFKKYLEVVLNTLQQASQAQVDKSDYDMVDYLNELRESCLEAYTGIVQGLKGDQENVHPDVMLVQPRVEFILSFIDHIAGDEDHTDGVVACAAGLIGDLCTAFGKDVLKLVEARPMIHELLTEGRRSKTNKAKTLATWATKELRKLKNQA

| Target | lysine labeling ratio R10:1 |
| --- | --- |
| WNT5A (lysine site: K171) (UniProt P41221) | 3.57 (inactive) |
| AHNAK (lysine site: K326) (UniProt Q09666) | 1.7 (active) |
| SLC1A4 (lysine site: K239) (UniProt P43007) | 1.94 (active) |
| ATRN (lysine site: K1133) (UniProt O75882) | 1.81 (active) |
| ITGB1 (lysine site: K136) (UniProt P05556) | 1.75 (active) |
| MSN (lysine site: K514) (UniProt P26038) | 3.78 (inactive) |
| ARHGAP17 (lysine site: K9) (UniProt Q68EM7) | 1.92 (active) |
| CCT8 (lysine site: K318) (UniProt P50990) | 2.44 (inactive) |
| RPL35A (lysine site: K45) (UniProt P18077) | 1.38 (active) |
| LTBR (lysine site: K48) (UniProt P36941) | 4.97 (inactive) |
| UniProt O43865 (lysine site: K302) | 1.25 (active) |
| EPHA2 (lysine site: K475) (UniProt P29317) | 2.38 (inactive) |
| DSG2 (lysine site: K141) (UniProt Q14126) | 4.68 (inactive) |
| PTGFRN (lysine site: K752) (UniProt Q9P2B2) | 3.57 (inactive) |
| LMAN1 (lysine site: K407) (UniProt P49257) | 3.11 (inactive) |
| KPNB1 (lysine site: K376) (UniProt Q14974) | 2.54 (inactive) |
| UniProt Q9BZM4 (lysine site: K192) | 1.43 (active) |
